Data: PubChem BioAssay (NCI)
About 79,000 compounds went through this panel and 15% of them were active in at least one assay; those are over-represented in the sample as a whole. Active and inactive are the calls of the source. Cut-off read from the data, not from the text of the source: active = growth inhibition above about 70%; inactive = the rest.

Columns and labels:
[1] = NCI Yeast Anticancer Drug Screen. Data for the rad52 strain (AID 147);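 note: 0% = growth of vehicle-treated control cultures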; conditions: S. cerevisiae rad52 mutant growth inhibition, stronger effect = higher value
Outline: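 Inhibition of yeast growth, referenced to vehicle controls, was the measured output for a strain with defective DNA damage repair.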

[2] = NCI Yeast Anticancer Drug Screen. Data for the wt1 strain (AID 149);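 note: 0% = growth of vehicle-treated wt1 cultures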; conditions: S. cerevisiae wt1 strain (SPY 50644) growth inhibition, stronger effect = higher value
Outline: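 Using yeast strain wt1, compound-induced growth inhibition was determined against vehicle-treated cultures.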

[3] = NCI Yeast Anticancer Drug Screen. Data for the rad50EPP+ strain (AID 151);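 note: 0% = growth of vehicle-treated control cultures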; conditions: S. cerevisiae rad50 mutant strain, stronger effect = higher value
Outline: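 Genetically defined yeast (rad50EPP+, DNA damage repair alteration) is grown with compound, and inhibition of growth is expressed relative to vehicle-treated controls.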

[4] = NCI Yeast Anticancer Drug Screen. Data for the mgt1 strain (AID 153); conditions: S. cerevisiae mgt1 mutant growth inhibition, stronger effect = higher value
Outline: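 In the mgt1 strain, test compounds were added and growth inhibition was determined relative to vehicle-treated controls.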

[5] = NCI Yeast Anticancer Drug Screen. Data for the rad50 strain (AID 155);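 note: 0% = growth of vehicle-only cultures of the same strain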; conditions: S. cerevisiae rad50 strain growth inhibition, stronger effect = higher value
Outline: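 Relative growth inhibition (compound vs vehicle) was measured in yeast with a defined repair-gene alteration.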

[6] = NCI Yeast Anticancer Drug Screen. Data for the mec2-1 strain (AID 157); conditions: S. cerevisiae mec2-1 strain, stronger effect = higher value
Outline: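 Each compound was tested on mec2-1 yeast, a strain altered in DNA damage repair or cell cycle control. Growth inhibition is reported relative to vehicle.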

[7] = NCI Yeast Anticancer Drug Screen. Data for the rad14 strain (AID 159);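 note: 0% = growth of vehicle-treated control cultures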; conditions: S. cerevisiae rad14 strain growth inhibition, stronger effect = higher value
Outline: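 Screen for anticancer potential: a yeast strain altered in DNA damage repair is grown with compound, and reduced growth is quantified against vehicle controls.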

[8] = NCI Yeast Anticancer Drug Screen. Data for the sgs1 mgt1 strain (AID 161);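 note: 0% = growth of cultures given vehicle only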; conditions: S. cerevisiae sgs1 mgt1 strain, stronger effect = higher value
Outline: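 Genetically altered yeast, compound exposure, growth inhibition relative to vehicle.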

[9] = NCI Yeast Anticancer Drug Screen. Data for the CLN2oe strain (AID 163);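 note: 0% = growth of vehicle-only control cultures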; conditions: S. cerevisiae CLN2oe strain, stronger effect = higher value
Outline: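 First, the altered yeast strain was treated with each compound; second, its growth was measured; finally, inhibition was derived by comparison with vehicle controls.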

[10] = NCI Yeast Anticancer Drug Screen. Data for the cln2 rad14 strain (AID 165);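 note: 0% = growth equal to vehicle treated cultures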; conditions: S. cerevisiae cln2 rad14 strain, stronger effect = higher value
Outline: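 Test compounds were added to cln2 rad14 yeast cultures; inhibition of growth was then determined by comparison with vehicle treatment.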

[11] = NCI Yeast Anticancer Drug Screen. Data for the bub3 strain (AID 167); conditions: S. cerevisiae bub3 mutant strain, stronger effect = higher value
Outline: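 Screening used yeast with an engineered genetic alteration affecting cell cycle control. Compound-exposed cultures were compared with vehicle cultures, and reduced growth was taken as inhibition.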

[12] = NCI Yeast Anticancer Drug Screen. Data for the wt2 strain (AID 169);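 note: 0% = growth of vehicle-treated yeast cultures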; conditions: S. cerevisiae wt2 strain growth inhibition, stronger effect = higher value
Outline: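 The panel's yeast strains carry defined changes in DNA repair or cell cycle genes. Each strain is grown with compound, and growth loss is scored relative to vehicle.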

[13] = NCI Yeast Anticancer Drug Screen. Data for the mlh1 strain (AID 171);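 note: 0% = growth of vehicle-treated control cultures of the same strain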; conditions: S. cerevisiae mlh1 strain growth inhibition, stronger effect = higher value
Outline: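 Inhibition values reflect reduced yeast growth in the presence of compound, referenced to vehicle controls, using a strain chosen for its alteration in DNA repair or cell cycle control.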

[14] = NCI Yeast Anticancer Drug Screen. Data for the sgs1 strain (AID 173);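 note: 0% = growth of vehicle-only control cultures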; conditions: S. cerevisiae sgs1 mutant, stronger effect = higher value
Outline: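 Vehicle-treated cultures served as reference for growth inhibition of a yeast strain altered in DNA damage repair or cell cycle control after compound exposure.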

[15] = NCI Yeast Anticancer Drug Screen. Data for the mlh1 rad18 strain (AID 175); conditions: S. cerevisiae mlh1 rad18 strain growth inhibition, stronger effect = higher value
Outline: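 Inhibition values reflect reduced growth of mutant yeast versus vehicle-treated controls following compound exposure; the mutations affect DNA damage repair.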

[16] = at 5.0 µM (retest, dose inferred, filed as 0.5)
[17] = at 50.0 µM (retest, dose inferred, filed as 5.0)

Measured: growth inhibition

NC(=O)NN=C(CS)CS
active: [1]; at 100.0 µM 88% | [5]; at 100.0 µM 89% | [7]; at 100.0 µM 97% | [8]; at 50.0 µM 75% | [14]; at 100.0 µM 89% | [15]; at 50.0 µM 84.8%
inactive: [1]; at 1.2 µM -1% | [1]; at 3.7 µM 4% | [1]; at 11.0 µM 19% | [1]; at 33.0 µM 50% | [2]; at 1.2 µM -1% | [2]; at 3.7 µM -2% | [2]; at 11.0 µM -1% | [2]; at 33.0 µM 17% | [2]; at 100.0 µM 33% | [3]; at 1.2 µM -2% | [3]; at 3.7 µM -1% | [3]; at 11.0 µM -5% | [3]; at 33.0 µM 6% | [3]; at 100.0 µM 29% | [4]; at 1.2 µM -1% | [4]; at 3.7 µM 0% | [4]; at 11.0 µM 2% | [4]; at 33.0 µM 12% | [4]; at 100.0 µM 66% | [5]; at 1.2 µM 1% | [5]; at 3.7 µM 30% | [5]; [16] 4% | [5]; at 11.0 µM 31% | [5]; at 33.0 µM 44% | [5]; [17] 57% | [5]; at 50.0 µM 63.8% | [6]; at 1.2 µM 0% | [6]; at 3.7 µM 0% | [6]; [16] 1% | [6]; at 11.0 µM 6% | [6]; at 33.0 µM 24% | [6]; [17] 28% | [6]; at 50.0 µM 48.5% | [6]; at 100.0 µM 60% | [7]; at 1.2 µM -2% | [7]; at 3.7 µM 0% | [7]; at 11.0 µM 6% | [7]; at 33.0 µM 30% | [8]; [16] 2% | [8]; [17] 32% | [9]; at 1.2 µM -9% | [9]; at 3.7 µM -11% | [9]; at 11.0 µM -10% | [9]; at 33.0 µM 0% | [9]; at 100.0 µM 11% | [10]; [16] -22% | [10]; [17] 9% | [10]; at 50.0 µM -11.9% | [11]; at 1.2 µM 0% | [11]; at 3.7 µM -7% | [11]; [16] -3% | [11]; at 11.0 µM 3% | [11]; at 33.0 µM 14% | [11]; [17] 15% | [11]; at 50.0 µM 27.4% | [11]; at 100.0 µM 56% | [12]; at 1.2 µM 0% | [12]; at 3.7 µM 8% | [12]; at 11.0 µM 2% | [12]; at 33.0 µM 10% | [12]; at 100.0 µM 46% | [13]; at 1.2 µM 0% | [13]; at 3.7 µM -1% | [13]; at 11.0 µM 3% | [13]; at 33.0 µM 14% | [13]; at 100.0 µM 60% | [14]; at 1.2 µM 0% | [14]; at 3.7 µM 5% | [14]; at 11.0 µM 18% | [14]; at 33.0 µM 49% | [15]; [16] 5% | [15]; [17] 47%

O=C(O)CNc1ccc(Cl)c(Cl)c1
inactive: [1]; at 1.2 µM -2% | [1]; at 3.7 µM 0% | [1]; at 11.0 µM 14% | [2]; at 1.2 µM -3% | [2]; at 3.7 µM -6% | [2]; at 11.0 µM -6% | [2]; at 33.0 µM 25% | [3]; at 1.2 µM -2% | [3]; at 3.7 µM 1% | [3]; at 11.0 µM 6% | [3]; at 33.0 µM 22% | [3]; at 100.0 µM 43% | [4]; at 1.2 µM -2% | [4]; at 3.7 µM -4% | [4]; at 11.0 µM -6% | [4]; at 33.0 µM 32% | [5]; at 1.2 µM -2% | [5]; at 3.7 µM 6% | [5]; [16] -7% | [5]; at 11.0 µM 13% | [5]; [17] 18% | [6]; at 1.2 µM -10% | [6]; at 3.7 µM -1% | [6]; [16] -7% | [6]; at 11.0 µM -8% | [6]; at 33.0 µM 38% | [6]; [17] 30% | [6]; at 50.0 µM 57.2% | [7]; at 1.2 µM -6% | [7]; at 3.7 µM -7% | [7]; at 11.0 µM -7% | [7]; at 33.0 µM 48% | [8]; [16] -6% | [8]; [17] 22% | [8]; at 50.0 µM 38.4% | [9]; at 1.2 µM -4% | [9]; at 3.7 µM -1% | [9]; at 11.0 µM 0% | [9]; at 33.0 µM 58% | [10]; [16] 10% | [10]; [17] 1% | [11]; at 1.2 µM -9% | [11]; at 3.7 µM -12% | [11]; [16] -8% | [11]; at 11.0 µM 5% | [11]; at 33.0 µM 67% | [11]; [17] 17% | [12]; at 1.2 µM -5% | [12]; at 3.7 µM -5% | [12]; at 11.0 µM -6% | [13]; at 1.2 µM -2% | [13]; at 3.7 µM 1% | [13]; at 11.0 µM 2% | [14]; at 1.2 µM -3% | [14]; at 3.7 µM -5% | [14]; at 11.0 µM 4% | [15]; [16] -16%
active: [1]; at 33.0 µM 77% | [1]; at 100.0 µM 98% | [2]; at 100.0 µM 98% | [4]; at 100.0 µM 99% | [5]; at 33.0 µM 75% | [5]; at 50.0 µM 78.2% | [5]; at 100.0 µM 98% | [6]; at 100.0 µM 99% | [7]; at 100.0 µM 98% | [9]; at 100.0 µM 98% | [10]; at 50.0 µM 84.2% | [11]; at 50.0 µM 87.3% | [11]; at 100.0 µM 98% | [12]; at 33.0 µM 78% | [12]; at 100.0 µM 99% | [13]; at 33.0 µM 71% | [13]; at 100.0 µM 99% | [14]; at 33.0 µM 74% | [14]; at 100.0 µM 98% | [15]; [17] 76% | [15]; at 50.0 µM 89.2%
